# Bioassay records deposited in PubChem BioAssay by Broad Institute.
# aSyn UTR act = Activators via SNCA 5'UTR binding, MLPCN. alpha-synuclein 5'UTR reporter, activators screen. activity score, % (tested at 7.5 µM), hits read low. actives 7.1% (n = 300,000). AID 1814, 2009; in the data active = activity score below about -60%
# * marks the source's active call; other numbers are inactive results. These entries were drawn from the full list.
SMILES,aSyn UTR act
COc1cccc(-c2cc(C(=O)NC3CCCC3)no2)c1,-115.1*
COc1cc(/C(C)=N/Nc2ccc(C(=O)O)cc2)cc(OC)c1OC,-101.3*
CC(C)(C)NC(=O)N1CCN(c2nc(-c3ccccc3)ns2)CC1,-118.9*
Cc1cccc(NC(=O)CCOc2ccccc2)c1,-74.4*
CCc1ccc(-c2cc3c(=O)n(CC(=O)NCc4ccccc4F)ncn3n2)cc1,-70.1*
O=C(CCc1nnc(CCCc2ccccc2)o1)N1CCCCCC1,-149.1*
CCC(=O)Nc1ccc(C(=O)OCc2ccccc2Cl)cc1,-167.9*
Cc1csc(Nc2ccccc2)[n+]1-c1ccccc1,-68.8*
CCn1cc(Br)c(C(=O)Nc2ccccc2C(=O)OC)n1,-87.5*
COc1ccc(NC(=O)c2ccc(-c3csc(C)n3)cc2)cc1,-194.7*
COC(=O)c1ccc(/C=N/Nc2nc(C)c(C)s2)cc1,-187.7*
C=CCn1c(C)cc(C(=O)CSc2n[nH]c(N)n2)c1C,-78.6*
CN=c1scc(-c2ccccc2F)n1/N=C(\C)c1cccnc1,-163.3*
Cc1ccc2nc(Cc3ccc(N)cc3)oc2c1,-108.4*
Cc1cccc(/C(N)=N/OC(=O)c2cccnc2)c1,-73.4*
Cc1ccc(-c2csc(NC(=O)CSc3nc(C)cs3)n2)cc1,-159.9*
O=C(CN1C(=O)c2ccccc2S1(=O)=O)c1ccccc1F,82.3
O=C(Nc1cccc(-c2nc3ccccc3o2)c1)c1ccc(N2C(=O)C3C4C=CC(C4)C3C2=O)cc1 (stereo not drawn),88.3
Cc1nc(NC(=O)c2ccccc2)nc2cc3c(cc12)OCO3,-127.2*
O=C(c1ccc(-c2ccc([N+](=O)[O-])cc2)o1)N1CCCCC1,-105.9*
CCOc1ccc(NC2=C(Cl)C(=O)N(C3CCCCC3)C2=O)cc1,-102.2*
Cc1ccc(-n2nc3c(n2)/C(=N/O)CC/C3=N\O)cc1,-89.1*
O=C(Nc1ccc2ccccc2n1)C1CCCCC1,-144.5*
C(=C\n1nnc2ccccc21)/c1ccc[nH]1,-72.3*
CCOc1cnc(-c2ccc(Cl)cc2)o1,-105.1*
SMILES,aSyn UTR act
O=C(Nc1ccc(-c2noc(CCc3ccccc3)n2)cc1)c1ccco1,-115.1*
COc1cccc(C2C(C#N)=C(N)OC(C(C)(C)C)=C2C#N)c1 (stereo not drawn),-114.6*
Cn1ccnc1SCC(=O)Nc1ccc2nc(SCC(=O)NC3CC3)sc2c1,-152.3*
Cn1c(COc2ccc(F)cc2)nc2ccccc21,-121.3*
CCOc1ccc(Nc2nc(-c3sc(N)nc3C)cs2)cc1,-70.0*
COc1ccc(C(=O)N/N=C/c2sc3ccccc3c2O)cc1,83.8
CCn1cnc2sc(-c3ccccc3)cc2c1=O,-130.1*
O=C(NC1CCCCCCC1)c1ccc(Br)cc1,-92.3*
O=[N+]([O-])c1[nH]cnc1/C=C/c1ccccc1,-64.8*
Nc1c(-c2ccccc2)cnn1-c1cccc(C(F)(F)F)c1,-204.7*
O=C1c2ccccc2S(=O)(=O)N1CC1CC(c2ccc(Cl)cc2)=NO1 (stereo not drawn),-197.4*
CN(CC(=O)Nc1cccc(F)c1)C(=O)CCCNC(=O)c1ccc(Cl)cc1,-90.9*
O=C(O)c1ccc(-c2nc(-c3ccc(Cl)cc3Cl)cs2)cc1,-179.4*
CC(C)(C)c1ccc(-c2nc(N)nc(N)n2)cc1,-89.5*
CCOC(=O)c1[nH]c2c(c1C)C(=O)CC(c1ccco1)C2 (stereo not drawn),73.3
O=c1[nH]c(N/N=C/c2ccccc2)nc2ccccc12,-211.8*
O=C(CSc1nnc(-c2ccccn2)o1)Nc1ccc(F)cc1,-93.8*
CC(=O)Nc1ccc2c(c1)C(=O)c1ccccc1C2=O,-185.3*
Cc1csc(NC(=O)c2cc3c(s2)-c2ccccc2OC3)n1,-211.1*
C=CCSc1nnc(-c2sc(-c3ccccc3)nc2C)n1C,-63.8*
CCCn1cnc2cc(NCc3cccc(OC)c3)ccc21,-141.0*
O=C(Nc1ccc2c(c1)nc1n2CCOC1)C1CCCCC1,-105.7*
C/C(=N\NC(=O)c1ccc(Cl)cc1)c1cccnc1,-91.6*
COc1ccc(NC(=O)c2sccc2C)c([N+](=O)[O-])c1,-184.2*
O=C(O)CCCC(=O)Nc1ccc(OCc2nc3ccccc3s2)cc1,-67.4*
SMILES,aSyn UTR act
CS(=O)(=O)Nc1ccc(C(=O)Nc2ccc3c(c2)OCCO3)cc1,-169.3*
Cc1nn(-c2cccc([N+](=O)[O-])c2)c(N)c1-c1ccccc1,-83.3*
O=C(N/N=C/c1cccs1)c1ccc2c(c1)OCO2,-65.4*
COc1ccccc1/C=C/C(=O)NCCc1ccccn1,-91.7*
Cc1nc(C)c(C(=O)Nc2nc3c(C)cccc3s2)o1,-73.5*
c1ccc(-c2nc(C3CCCCC3)no2)cc1,-203.9*
Cc1cc(C(=O)N/N=C/c2ccccc2)c(C)o1,-69.9*
On1c(-c2ccc(Cl)cc2)nc2ccccc21,-146.5*
